Source: PubChem BioAssay (NCI)
The panel holds about 79,000 compounds, 15% with a hit somewhere; the sample as a whole holds those more often. Cut-off read from the data, not from the text of the source: active = growth inhibition above about 70%; inactive = the rest.

Columns and labels:
[1] = NCI Yeast Anticancer Drug Screen. Data for the rad50 strain (AID 155);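 note: 0% = growth of vehicle-only cultures of the same strain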; conditions: S. cerevisiae rad50 strain growth inhibition; at 50.0 µM; stronger effect = higher value
How it was run: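 Yeast carrying a defined DNA repair defect were exposed to test compounds, and growth was compared with vehicle-treated controls to give percent inhibition.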

[2] = NCI Yeast Anticancer Drug Screen. Data for the mec2-1 strain (AID 157); conditions: S. cerevisiae mec2-1 strain, at 50.0 µM, stronger effect = higher value
How it was run: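 mec2-1 yeast strain, carrying an alteration in DNA damage repair or cell cycle control, was exposed to compounds; growth inhibition was measured relative to vehicle-treated controls.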

[3] = NCI Yeast Anticancer Drug Screen. Data for the sgs1 mgt1 strain (AID 161);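 note: 0% = growth of cultures given vehicle only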; conditions: S. cerevisiae sgs1 mgt1 strain, at 50.0 µM, stronger effect = higher value
How it was run: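 Percent growth inhibition was derived by comparing compound-exposed mutant yeast with vehicle-exposed cultures. The strain carries alterations in DNA damage repair.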

[4] = NCI Yeast Anticancer Drug Screen. Data for the cln2 rad14 strain (AID 165);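 note: 0% = growth equal to vehicle treated cultures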; conditions: S. cerevisiae cln2 rad14 strain, at 50.0 µM, stronger effect = higher value
How it was run: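 Yeast carrying cln2 and rad14 alterations (cell cycle control and DNA damage repair) were exposed to compounds. Growth inhibition was measured against vehicle-treated controls.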

[5] = NCI Yeast Anticancer Drug Screen. Data for the bub3 strain (AID 167); conditions: S. cerevisiae bub3 mutant strain, at 50.0 µM, stronger effect = higher value
How it was run: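 Compounds were applied to a genetically altered yeast strain carrying a cell-cycle control defect. Growth inhibition was scored against vehicle-treated controls.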

[6] = NCI Yeast Anticancer Drug Screen. Data for the mlh1 rad18 strain (AID 175); conditions: S. cerevisiae mlh1 rad18 strain growth inhibition; at 50.0 µM; stronger effect = higher value
How it was run: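 Growth inhibition of the yeast strain was measured after compound exposure and expressed relative to vehicle-treated controls. The strain carries defined defects in DNA damage repair.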

Measured: growth inhibition

NC1=C(O)C(=O)C(c2ccccc2O)O1 (stereo not given)
inactive: [1] -34.6% | [2] -32.6% | [3] -19.1% | [4] -21.6% | [5] -18.6% | [6] -10.9%

COc1ccccc1OC(=O)Nc1ccc(S(=O)(=O)N(C)C)cc1
inactive: [1] 28.2% | [2] 8.5% | [3] 0% | [4] 4.1% | [5] 8.65% | [6] 6.65%

CCCCc1c(O)c2c(=O)[nH]c(C)nc2oc1=O
inactive: [1] -9.8% | [2] -5.95% | [3] -9.65% | [4] -13.2% | [5] -32.4% | [6] 10.9%

CC(C)COC(=O)c1cc(O)[nH]c(=O)c1
inactive: [1] -19.6% | [2] -7.8% | [3] 1.75% | [4] -40.1% | [5] -15.5% | [6] -6.8%

Cc1cccc(-c2cc(=O)c3c(C)ccnc3[nH]2)c1
inactive: [1] 10.3% | [2] -1% | [3] -0.85% | [4] -4.5% | [5] -3.3% | [6] -12.9%

CON(C)c1nc2ccccc2o1
inactive: [1] -22.1% | [2] -8.45% | [3] -9% | [4] -16.8% | [5] -2.3% | [6] -17.6%

Oc1ccc(Cl)cc1C=Nc1cnc2ccccc2c1
inactive: [1] -14.6% | [2] 24.9% | [3] 1.95% | [4] -10.9% | [5] 9.1% | [6] 17.4%

Nc1cc([N+](=O)[O-])ccc1-c1ccc([N+](=O)[O-])cc1
inactive: [1] 3.25% | [2] -2.2% | [3] 8.1% | [4] 10.2% | [5] 15.2% | [6] -8.85%

O=[N+]([O-])c1ccc(S(=O)(=O)c2ccc(NCN3CCCCC3)cc2)cc1
inactive: [1] 25.1% | [2] 6.2% | [3] 26.9% | [4] -3.95% | [5] 13.7% | [6] 17.6%

CCOC(CN(CC)CC)OCC
inactive: [1] -6.75% | [2] -27.6% | [3] -5.15% | [4] 7.2% | [5] -21.8% | [6] 2.15%

Nc1cccc(S(N)(=O)=O)c1
inactive: [1] 10.4% | [2] -5.65% | [3] -0.85% | [4] -40% | [5] 12.2% | [6] 1.4%

NC(CC(=O)Nc1ccc(Cl)cc1)=Nc1ccccc1
inactive: [1] -28.6% | [2] -12.9% | [3] -11.2% | [4] -10.3% | [5] -14.4% | [6] -18.9%

O=C(CC1=Nc2nnc(-c3nnc4n3C(=O)C(CC(=O)C3CC3)=N4)n2C1=O)C1CC1
inactive: [1] -10% | [2] 2.95% | [3] -5.25% | [4] -16.6% | [5] -4.8% | [6] -3.8%

O=C(OC1COC(n2c(=O)oc3cc([N+](=O)[O-])c([N+](=O)[O-])cc32)C(OC(=O)c2ccccc2)C1OC(=O)c1ccccc1)c1ccccc1 (stereo not given)
inactive: [1] -5.15% | [2] 8.6% | [3] 14.4% | [4] -9.15% | [5] -8.55% | [6] 3.35%

Cc1c([N+](=O)[O-])cc2c(c1[N+](=O)[O-])C(C(C)C)CCC2(C)C (stereo not given)
inactive: [1] -1.5% | [2] -25.2% | [3] 9.65% | [4] 29.2% | [5] -40.4% | [6] -5%

O=C1CCC(=O)c2cc(Br)ccc2N1
inactive: [1] 25.8% | [2] 11.8% | [3] 2.85% | [4] 13% | [5] 46.2% | [6] 23.1%

CCOC(=O)c1nc(-c2ccccc2)c(-c2ccccc2)c(-c2ccccc2)c1C
inactive: [1] -24.6% | [2] -2.55% | [3] 10.2% | [4] -36.9% | [5] -0.6% | [6] -4.85%

COc1ccc(C(C)=O)c(C)c1OC
inactive: [1] 22.6% | [2] 3.65% | [3] 19.6% | [4] 10.4% | [5] -22.2% | [6] 15.2%

CCCCN(CCCC)CC(=O)NC(N)=O
inactive: [1] 4.6% | [2] 0.9% | [3] -6.95% | [4] -2.8% | [5] 10.3% | [6] -6.8%

COc1cc(-c2cc(=O)c3c(OC)c(OC)c(OC)cc3o2)c(OC)c(OC)c1OC
inactive: [1] 38% | [2] 10.6% | [3] 3.05% | [4] -12.9% | [5] -6.15% | [6] -36.8%
